Only some compounds are listed: those with a hit (about 2.4% of all), similar ones and a draw of the others.
D2 PAM-1: positive allosteric modulators of human D2 dopamine receptor. DiscoveRx D2 beta-arrestin cells, luminescence, 90 min; 100% = 57 uM dopamine signal. 0.23% of 360,000 active. P14416. potentiation, % (no concentration beside the values). AID 624464; in the data active = potentiation above about 50%; inconclusive = mostly about 30% to 49%
Target sequence (P14416 whole entry, looked up): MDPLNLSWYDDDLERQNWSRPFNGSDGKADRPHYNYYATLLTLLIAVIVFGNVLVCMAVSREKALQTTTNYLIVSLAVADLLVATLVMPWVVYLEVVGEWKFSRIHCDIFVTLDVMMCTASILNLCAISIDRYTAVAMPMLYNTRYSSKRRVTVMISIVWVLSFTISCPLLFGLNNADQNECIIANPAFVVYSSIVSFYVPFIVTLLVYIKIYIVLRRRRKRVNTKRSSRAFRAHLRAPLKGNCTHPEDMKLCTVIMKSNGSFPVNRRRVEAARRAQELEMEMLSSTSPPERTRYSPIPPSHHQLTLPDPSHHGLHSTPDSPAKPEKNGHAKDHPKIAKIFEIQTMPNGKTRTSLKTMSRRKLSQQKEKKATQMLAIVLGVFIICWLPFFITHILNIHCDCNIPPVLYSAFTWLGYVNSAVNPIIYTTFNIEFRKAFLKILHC
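PathHunter beta-arrestin assay in DiscoveRx D2 cells. Compounds were added with an EC20 of dopamine (50 nM final) for 90 min at 37 deg C. Luminescence was read 1 h after detection reagent, with 57 uM dopamine as the EC100 control.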
D2 ag-1: human D2 receptor agonism in beta-arrestin assay | activation, % (concentration not given with the values) | 0.084% of 360,000 active | AID 624465 | DiscoveRx PathHunter D2 beta-arrestin, luminescence, 90 min; 100% = 57 uM dopamine signal | P14416; in the data active = activation above about 40%; inconclusive = between about 15% and that limit
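DiscoveRx PathHunter D2 beta-arrestin cells (2,100/well) attached overnight, then compound-stimulated 90 min at 37 C in HBSS/10 mM HEPES/0.1% Tween-20 buffer; beta-galactosidase complementation read by luminescence after 1 h at ambient temperature. Dopamine 57 uM final (EC100) as control.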
D2 PAM-2: positive allosteric modulators of human D2 dopamine receptor; potentiation, % at 10 µM; 0.34% of 340,000 active; HEK293 T-REx D2, calcium flux, EC20 dopamine potentiation; AID 485347;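 active = potentiation over 3 SD above the plate norm, cut at about 30% in these data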; also: 0% is about no effect
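Tetracycline-induced HEK293 T-REx cells force-coupled to calcium signalling expressed D2; compounds were pin-added after a 10 s baseline, read kinetically 180 s, then an EC20 dopamine challenge followed with a further 180 s calcium read.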
D2 ag-2: D2 dopamine receptor (human) agonism. activation, % at 2 µM. AID 485358. P14416. 0.53% of 340,000 active. HEK293 T-REx D2 cells, calcium flux agonist mode;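 active = activation over 3 SD above normal in the single-dose calcium agonist read, cut at about 30% in these data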; also: 0% is about no effect
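Agonism is scored from calcium flux in a force-coupled, inducible HEK293 cell line expressing D2, read kinetically for 180 s after compound addition against dopamine controls.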
D2 antagonist: antagonists of human D2 dopamine receptor | P14416 | HEK293 TREx D2 cells, calcium flux, dopamine EC80 | inhibition, % at 10 µM | 2% of 340,000 active; in the data active = inhibition above about 30%; inactive = below that, where a call was filed; also: 0% is about no effect
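In this primary screen, negative modulation is detected by tracking calcium flux after an EC80 dopamine challenge in inducible HEK293 T-REx D2 cells preexposed to test compound for 180 s.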
* = called active by the depositor; ? = inconclusive; . = no result given.

SMILES	D2 PAM-1	D2 ag-1	D2 PAM-2	D2 ag-2	D2 antagonist
OCC1(Cc2ccccc2)CCN(C2CCN(c3ccccc3F)CC2)CC1	-15	1	-30	-1	47*
COc1ccc(NC(=O)c2c3c(nc4ccccc24)CCC3)cc1S(=O)(=O)N1CCOCC1	13	-4	-15	33*	5
Cc1ccc(NC(=O)C2C3C=CC4(O3)C2C(=O)N(CCCN2CCOCC2)C4C(=O)NC2CCCCC2)cc1Cl (stereo unspecified)	-8	5	2	1	31*
Cc1ccc(-c2nc3cnccn3c2Nc2ccc3c(c2)OCO3)o1	9	5	-5	1	36*
CNCCCCOc1ccccc1-c1ccccc1	-37	-2	-31	1	-16
O=C(c1cc(S(=O)(=O)N2CCCC2)c[nH]1)N1CCN(c2cccc(Cl)c2)CC1	.	.	1	0	.
Cn1cccc1CNCc1ccccc1Cl	-10	-4	-18	50*	2
COc1ccc(CNC(=O)c2cc(-c3ccco3)on2)cc1	-6	-1	-12	0	-2
CS(=O)(=O)N1CCN(c2ccccc2NC(=O)c2cccnc2Cl)CC1	-5	-4	-1	0	33*
CCCC[n+]1ccn(-c2nc3c([N+](=O)[O-])cccc3n2C)c1	-69	-7	-8	0	34*
O=C1c2oc3ccccc3c(=O)c2C(c2cccnc2)N1CCCN1CCOCC1 (stereo unspecified)	-12	-3	2	0	35*
CC(C)COc1ccc(C(=O)Nc2onc3c2CCCC3)cc1	.	.	5	-1	.
Cc1ccc(S(=O)(=O)N2CCC(=O)c3ccccc32)cc1	-9	-5	.	.	.
N/C(Cn1cncn1)=N\OC(=O)c1ccc(Cl)cc1Cl	24	6	1	-2	-12
COc1ccc(OCc2cc(C(=O)N3CCC(OC)CC3)no2)c2ccccc12	53*	7	4	0	10
CC1CCCC(C)N1C(=O)CSc1nnc(C2CCCCC2)o1 (stereo unspecified)	-17	-5	-8	0	90*
CCN(C(C)=O)c1cnc(C=NNC(N)=S)c2ccccc12	57*	?	.	.	.
COc1ccc(-c2ccc3c(c2)S(=O)(=O)c2cccc(C(=O)N4CCN(C5CCCCC5)CC4)c2C3=O)cc1OC	118*	?	.	.	.
CC1CCc2c(sc(NC(=O)CCCOc3ccc(C(C)(C)C)cc3)c2C(N)=O)C1 (stereo unspecified)	.	.	-1	-1	.
O=C(COC(=O)/C=C/c1ccc(OC(F)F)cc1)NC(=O)NC1CCCCC1	-3	-1	.	.	.
O=C(CNC1CCN(Cc2ccccc2)CC1)Nc1ccc(S(=O)(=O)N2CCCCC2)cc1	-25	-3	-29	0	37*
COc1ccc(F)cc1C(=O)C1CCCN(Cc2cccn2-c2cccnc2)C1 (stereo unspecified)	-20	-4	-38	1	74*
COc1ccc(N2CC3=C(C2=O)C(c2ccc(Br)cc2)NC(=O)N3C)cc1 (stereo unspecified)	.	.	-1	9	.
O=C(O)CC1(CC(=O)N2CCC(C(=O)O)CC2)CCCC1	-2	-3	7	1	12
COc1ccccc1Cn1ccn(Cc2c(F)cccc2Cl)c(=O)c1=O	.	.	-2	1	.
SMILES	D2 PAM-1	D2 ag-1	D2 PAM-2	D2 ag-2	D2 antagonist
CCCCC[n+]1ccn(-c2nc3ccccc3nc2[N-]S(=O)(=O)c2ccc(C)cc2)c1	-10	-2	-2	0	38*
CN1CCN(c2ccc(NC(=O)c3ccc(Br)o3)cc2)CC1	0	-1	-4	1	9
COc1ccccc1N(CC(O)Cn1ccnc1C)S(=O)(=O)c1ccccc1 (stereo unspecified)	-3	-4	-4	0	34*
O=c1c(=O)n(-c2ccccc2)ccn1Cc1c(F)cccc1Cl	.	.	-3	-1	.
CCOC(=O)c1ccc(Nc2nnc(C(C)(C)C)c(=O)[nH]2)cc1	-10	0	0	0	53*
CCOc1ccc(NC(=O)c2ccc3c(c2)OCCO3)cc1S(=O)(=O)N(CC)CC	-8	-2	-9	0	32*
CCN(C(=O)COC(=O)CCc1ccc(OC)cc1)c1c(N)n(Cc2ccccc2)c(=O)[nH]c1=O	11	0	6	0	34*
COC(=O)c1cc(C(=O)N2CCN(c3cccc(Cl)c3)CC2)cc([N+](=O)[O-])c1	17	12	-4	0	30*
CCOCCc1nn2c(=O)cc(COC(=O)c3ccc(NC(=O)c4ccc(F)cc4)cc3)nc2s1	.	.	2	-4	.
COc1cccc(NC(=O)/C=C/c2ccc(S(=O)(=O)N3CCOCC3)cc2)c1	-4	-2	-21	0	47*

Compound activity as filed in PubChem BioAssay.
